# Experimental data as given in PubChem BioAssay.
# Calls of active or inactive are those of the source.
# Tests used:
# [1] = binders of probe aFSTL3 on microarray, primary screen, stem cell growth factor project, biochemical, small-molecule microarray, fluorescence 635/667 (AID 1064); conditions: higher = more signal;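 note: measures binding of the biotinylated anti-FSTL3 antibody to printed compounds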
# [2] = binders from COS7 lysate, DM2A8 probe, primary screen, torsin A project, cell lysate, small-molecule microarray, fluorescence 635/667 (AID 1065); conditions: higher = more signal, COS7 lysate expressing mutant human TOR1A
# [3] = binders of probe aFGF2 on microarray, primary screen, stem cell growth factor project, biochemical, small-molecule microarray, fluorescence 635/667 (AID 1067); conditions: higher = more signal;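 note: measures binding of biotinylated aFGF2 protein to printed compounds on slides; z-score merges feature fluorescence and signal-to-noise across triplicate slides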
# [4] = binders of probe aFGF10 on microarray, primary screen, stem cell growth factor project, biochemical, small-molecule microarray, fluorescence 635/667 (AID 1071); conditions: higher = more signal;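 note: score merges 667 nm spot intensity and signal to noise from triplicate slides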
# [5] = target: Neurogenic locus notch homolog protein 2 (Homo sapiens) (UniProt Q04721); assay: Notch2 binders on small-molecule microarrays, primary screen, biochemical, small-molecule microarray, 635 nm fluorescence, stem cell growth factors (AID 1073); conditions: Notch2 binding, higher = more signal
# [6] = target: Pro-neuregulin-1, membrane-bound isoform (Homo sapiens) (UniProt Q02297); assay: NRG1 binders on small-molecule microarrays, primary screen, psychiatric disease protein project, biochemical, small-molecule microarray, fluorescence 635/667 (AID 1075); conditions: NRG1 binding, 635 nm fluorescence, higher = more signal;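 note: score combines 667 nm spot fluorescence with signal to noise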
# [7] = system: Neuregulin-1 EGF-like domain; assay: binders of neuregulin-1 EGF-like domain, primary screen, biochemical, small-molecule microarray, 635 nm fluorescence (AID 1081); conditions: small-molecule microarray binding, higher = more signal;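 note: binding of the protein to compounds printed on small-molecule microarray slides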
# [8] = FRG1 promoter luciferase signal modulators, primary screen, FRG1 inhibition for FSHD, cell-based, C2C12 myotubes, firefly/Renilla luciferase, luminescence (AID 1084); conditions: higher = more signal, called active from +8 up or from −8 down
# [9] = binders of probe aFST on microarray, primary screen, stem cell growth factor project, biochemical, small-molecule microarray, fluorescence 635/667 (AID 1086); conditions: higher = more signal;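 note: score merges 667 nm fluorescence with signal-to-noise of each printed compound spot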
# [10] = binders of probe aHhip on microarray, primary screen, stem cell growth factor project, biochemical, small-molecule microarray, fluorescence 635/667 (AID 1087); conditions: higher = more signal;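 note: score merges spot fluorescence at 667nm with spot signal to noise ratio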
# [11] = system: PRMT1 (protein arginine N-methyltransferase 1); assay: PRMT1 binders on small-molecule microarrays, primary screen, biochemical, small-molecule microarray, 635 nm fluorescence (AID 1088); conditions: small-molecule microarray binding, higher = more signal;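 note: binding of Prmt1 protein to compounds spotted on small-molecule microarray slides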
# [12] = yeast growth modulation, basal conditions, primary screen, YJM789 clinical isolate, OD600, 24 h (AID 1089);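 note: growth of clinical yeast isolate S. cerevisiae YJM 789 seeded 1000 cells per well; test concentration not given here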; conditions: S. cerevisiae YJM789 growth, higher = more signal, called active from +8 up or from −8 down
# [13] = fission yeast growth modulation, primary screen, strain 972, OD600, 24 h, no modulator (AID 1090);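 note: basal condition with compound alone and no growth modifier present; test concentration not given here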; conditions: S. pombe 972 growth, higher = more signal, called active from +8 up or from −8 down
# [14] = S. cerevisiae growth modulation with rapamycin, primary screen, strain BY4716, OD600, 96 h (AID 1091); conditions: higher = more signal, called active from +8 up or from −8 down; note: test concentration not given here
# [15] = target: Torsin-1A-interacting protein 2 (Homo sapiens) (UniProt Q8NFQ8); assay: LULL1 binders on small-molecule microarray, primary screen, cell lysate, human LULL1 lysate, 635/667 nm fluorescence (AID 1092); conditions: hLULL1 lysate binding, 635 nm fluorescence, higher = more signal;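 note: probe is lysate of COS7 cells overexpressing human LULL1; score merges per-feature 667 nm fluorescence with signal-to-noise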
# [16] = E. coli growth modulation, two-sided OD650, primary screen, E. coli filamentation project, strain DRC41, 24 h (AID 1093); conditions: OD650, 24 h, higher = more signal, called active from +8 up or from −8 down;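 note: MC1000 strain lacking acrAB efflux and sulA so SOS filamentation is blocked; test concentration not given here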
# [17] = small-molecule microarray binders of probe aLefty2, primary screen, biochemical, biotinylated probe, 635/667 nm fluorescence (AID 1094); conditions: higher = more signal;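 note: score merges spot fluorescence near 667 nm with spot signal-to-noise ratio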
# [18] = system: Noggin (protein binding on small-molecule microarray); assay: Noggin binders on small-molecule microarray, primary screen, biochemical, 635/667 nm fluorescence (AID 1095); conditions: 635 nm fluorescence, higher = more signal;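 note: score merges 667 nm feature fluorescence with signal to noise over triplicate slides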
# [19] = target: Neurogenic locus notch homolog protein 3 (Homo sapiens) (UniProt Q9UM47); assay: NOTCH3 binders on small-molecule microarray, primary screen, biochemical, 635/667 nm fluorescence (AID 1096); conditions: NOTCH3 binding, 635 nm fluorescence, higher = more signal
# [20] = small-molecule microarray binders of probe aEGFR, primary screen, biochemical, biotinylated probe, 635/667 nm fluorescence (AID 1097); conditions: higher = more signal;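 note: probe is a biotinylated anti-EGFR antibody binding compounds printed on slides; score combines fluorescence near 667 nm and signal to noise of each spot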
# Chain of Neurogenic locus notch homolog protein 2 (Homo sapiens) (Q04721 whole entry, looked up, canonical isoform): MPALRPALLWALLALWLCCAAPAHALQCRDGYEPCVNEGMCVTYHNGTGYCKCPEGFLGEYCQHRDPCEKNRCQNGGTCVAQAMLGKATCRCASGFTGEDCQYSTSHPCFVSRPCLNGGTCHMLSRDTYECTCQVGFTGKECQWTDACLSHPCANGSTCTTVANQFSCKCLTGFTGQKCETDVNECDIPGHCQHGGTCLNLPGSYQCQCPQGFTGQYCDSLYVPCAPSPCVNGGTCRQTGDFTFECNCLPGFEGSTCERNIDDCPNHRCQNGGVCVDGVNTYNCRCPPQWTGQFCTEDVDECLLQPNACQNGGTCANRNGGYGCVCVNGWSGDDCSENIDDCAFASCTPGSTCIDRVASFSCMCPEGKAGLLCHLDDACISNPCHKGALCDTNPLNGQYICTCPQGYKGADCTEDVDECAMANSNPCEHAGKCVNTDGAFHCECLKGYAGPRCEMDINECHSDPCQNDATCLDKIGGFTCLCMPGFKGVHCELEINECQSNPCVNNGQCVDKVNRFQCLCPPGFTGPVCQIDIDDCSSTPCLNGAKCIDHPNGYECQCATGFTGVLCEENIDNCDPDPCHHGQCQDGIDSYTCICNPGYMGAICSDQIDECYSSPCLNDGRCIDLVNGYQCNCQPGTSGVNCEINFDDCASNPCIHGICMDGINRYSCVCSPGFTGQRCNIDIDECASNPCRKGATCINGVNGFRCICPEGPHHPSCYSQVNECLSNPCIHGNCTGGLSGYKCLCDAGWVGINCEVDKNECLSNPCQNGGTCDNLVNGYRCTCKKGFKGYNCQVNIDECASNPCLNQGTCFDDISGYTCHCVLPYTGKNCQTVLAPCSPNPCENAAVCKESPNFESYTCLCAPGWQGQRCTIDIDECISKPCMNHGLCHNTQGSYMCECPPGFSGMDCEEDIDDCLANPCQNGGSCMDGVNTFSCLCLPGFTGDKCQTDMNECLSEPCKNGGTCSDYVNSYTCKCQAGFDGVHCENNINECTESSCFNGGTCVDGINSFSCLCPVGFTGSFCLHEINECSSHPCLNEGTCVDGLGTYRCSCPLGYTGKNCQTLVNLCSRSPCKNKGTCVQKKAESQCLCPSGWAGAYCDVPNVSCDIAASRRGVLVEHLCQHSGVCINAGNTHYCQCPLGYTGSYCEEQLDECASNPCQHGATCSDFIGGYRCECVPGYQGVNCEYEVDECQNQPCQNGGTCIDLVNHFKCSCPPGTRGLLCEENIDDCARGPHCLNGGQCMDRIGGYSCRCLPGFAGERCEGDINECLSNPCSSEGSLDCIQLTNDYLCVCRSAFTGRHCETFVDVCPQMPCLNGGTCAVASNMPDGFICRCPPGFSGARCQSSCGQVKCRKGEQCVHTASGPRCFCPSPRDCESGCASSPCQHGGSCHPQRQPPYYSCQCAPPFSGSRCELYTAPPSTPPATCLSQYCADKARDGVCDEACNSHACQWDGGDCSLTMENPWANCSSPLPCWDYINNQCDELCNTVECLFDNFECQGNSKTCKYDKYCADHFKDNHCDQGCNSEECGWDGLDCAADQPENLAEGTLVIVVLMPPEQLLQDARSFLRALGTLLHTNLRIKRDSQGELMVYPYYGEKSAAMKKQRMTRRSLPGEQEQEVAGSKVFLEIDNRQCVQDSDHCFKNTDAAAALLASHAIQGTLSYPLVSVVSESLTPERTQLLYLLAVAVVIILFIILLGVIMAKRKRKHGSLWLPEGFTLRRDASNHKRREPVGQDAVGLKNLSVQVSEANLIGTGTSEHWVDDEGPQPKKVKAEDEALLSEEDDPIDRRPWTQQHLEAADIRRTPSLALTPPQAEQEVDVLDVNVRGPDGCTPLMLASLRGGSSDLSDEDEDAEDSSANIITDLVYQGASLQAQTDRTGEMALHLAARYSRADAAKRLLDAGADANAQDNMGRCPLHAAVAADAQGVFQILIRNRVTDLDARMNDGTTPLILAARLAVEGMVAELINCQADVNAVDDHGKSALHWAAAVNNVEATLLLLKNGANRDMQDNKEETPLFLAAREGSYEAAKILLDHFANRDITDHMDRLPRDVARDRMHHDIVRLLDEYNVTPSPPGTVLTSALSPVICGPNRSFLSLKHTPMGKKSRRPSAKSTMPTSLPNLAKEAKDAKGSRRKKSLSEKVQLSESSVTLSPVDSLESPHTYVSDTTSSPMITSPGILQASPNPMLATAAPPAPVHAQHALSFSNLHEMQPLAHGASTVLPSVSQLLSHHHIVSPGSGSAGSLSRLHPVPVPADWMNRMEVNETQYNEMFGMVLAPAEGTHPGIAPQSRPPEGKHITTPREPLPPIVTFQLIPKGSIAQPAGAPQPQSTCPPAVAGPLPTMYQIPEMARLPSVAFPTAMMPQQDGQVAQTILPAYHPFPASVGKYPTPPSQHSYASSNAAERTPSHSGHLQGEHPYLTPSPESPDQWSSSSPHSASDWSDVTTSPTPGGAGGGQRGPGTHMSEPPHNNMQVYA
# Chain of Neurogenic locus notch homolog protein 3 (Homo sapiens) (Q9UM47 whole entry, looked up): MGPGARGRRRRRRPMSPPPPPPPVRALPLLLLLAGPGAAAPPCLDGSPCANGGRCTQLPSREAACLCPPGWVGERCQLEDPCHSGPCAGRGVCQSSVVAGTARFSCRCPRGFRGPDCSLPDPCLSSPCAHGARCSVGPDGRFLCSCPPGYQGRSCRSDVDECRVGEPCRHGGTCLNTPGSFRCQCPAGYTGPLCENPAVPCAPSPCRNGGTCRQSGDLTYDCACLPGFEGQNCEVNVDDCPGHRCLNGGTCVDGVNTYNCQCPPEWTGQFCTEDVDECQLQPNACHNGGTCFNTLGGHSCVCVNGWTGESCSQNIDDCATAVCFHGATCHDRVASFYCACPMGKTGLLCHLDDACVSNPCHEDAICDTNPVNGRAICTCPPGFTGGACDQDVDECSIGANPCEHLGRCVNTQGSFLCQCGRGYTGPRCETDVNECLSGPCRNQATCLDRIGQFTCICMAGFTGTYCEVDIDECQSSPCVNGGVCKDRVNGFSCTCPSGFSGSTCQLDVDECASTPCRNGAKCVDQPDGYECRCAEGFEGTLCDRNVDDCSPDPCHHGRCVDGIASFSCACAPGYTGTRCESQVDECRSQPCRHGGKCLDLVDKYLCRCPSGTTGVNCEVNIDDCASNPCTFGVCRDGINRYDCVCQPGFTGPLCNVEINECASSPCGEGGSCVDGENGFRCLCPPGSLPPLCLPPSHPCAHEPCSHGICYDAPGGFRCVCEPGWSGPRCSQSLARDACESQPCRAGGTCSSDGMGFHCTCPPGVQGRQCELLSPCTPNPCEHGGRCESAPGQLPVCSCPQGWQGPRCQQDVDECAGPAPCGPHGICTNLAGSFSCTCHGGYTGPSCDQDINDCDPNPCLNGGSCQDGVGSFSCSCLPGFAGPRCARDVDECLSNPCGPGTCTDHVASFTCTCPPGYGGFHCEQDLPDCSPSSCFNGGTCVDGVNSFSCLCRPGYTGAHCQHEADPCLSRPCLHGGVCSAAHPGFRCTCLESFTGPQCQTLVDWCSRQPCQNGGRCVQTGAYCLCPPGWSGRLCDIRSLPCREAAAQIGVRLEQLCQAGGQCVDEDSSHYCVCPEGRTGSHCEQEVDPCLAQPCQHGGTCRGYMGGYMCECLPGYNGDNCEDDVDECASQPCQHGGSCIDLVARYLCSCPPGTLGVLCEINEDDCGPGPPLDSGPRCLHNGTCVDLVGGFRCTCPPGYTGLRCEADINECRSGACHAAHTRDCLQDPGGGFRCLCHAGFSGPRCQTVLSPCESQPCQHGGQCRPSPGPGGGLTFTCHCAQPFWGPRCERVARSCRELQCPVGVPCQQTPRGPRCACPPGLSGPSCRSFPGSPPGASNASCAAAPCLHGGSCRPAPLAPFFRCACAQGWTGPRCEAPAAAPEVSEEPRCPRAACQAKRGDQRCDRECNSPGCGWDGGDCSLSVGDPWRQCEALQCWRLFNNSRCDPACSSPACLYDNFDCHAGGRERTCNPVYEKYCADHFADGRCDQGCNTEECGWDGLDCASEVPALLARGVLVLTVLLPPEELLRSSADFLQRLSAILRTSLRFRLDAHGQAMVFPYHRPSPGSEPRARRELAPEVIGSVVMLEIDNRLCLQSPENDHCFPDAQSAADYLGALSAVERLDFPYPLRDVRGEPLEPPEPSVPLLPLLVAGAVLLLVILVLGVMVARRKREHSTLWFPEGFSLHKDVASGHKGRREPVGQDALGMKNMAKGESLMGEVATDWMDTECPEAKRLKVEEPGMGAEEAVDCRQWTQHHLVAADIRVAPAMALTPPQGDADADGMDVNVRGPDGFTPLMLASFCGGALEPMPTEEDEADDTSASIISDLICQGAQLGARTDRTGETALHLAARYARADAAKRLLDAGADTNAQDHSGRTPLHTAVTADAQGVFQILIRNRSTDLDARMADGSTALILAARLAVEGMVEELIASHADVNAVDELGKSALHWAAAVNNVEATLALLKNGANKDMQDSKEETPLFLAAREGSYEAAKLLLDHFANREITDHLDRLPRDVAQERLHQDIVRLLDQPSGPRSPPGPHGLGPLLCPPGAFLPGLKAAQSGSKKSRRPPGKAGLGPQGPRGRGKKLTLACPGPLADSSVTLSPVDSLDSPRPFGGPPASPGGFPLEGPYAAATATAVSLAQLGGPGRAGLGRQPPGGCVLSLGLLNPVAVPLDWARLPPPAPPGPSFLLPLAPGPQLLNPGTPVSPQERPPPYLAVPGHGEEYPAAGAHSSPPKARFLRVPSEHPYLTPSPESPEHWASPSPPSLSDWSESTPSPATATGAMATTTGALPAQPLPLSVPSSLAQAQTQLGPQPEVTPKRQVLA
SMILES,composite z-score [1],composite z-score [2],composite z-score [3],composite z-score [4],composite z-score [5],composite z-score [6],composite z-score [7],z-score [8],composite z-score [9],composite z-score [10],composite z-score [11],z-score [12],z-score [13],z-score [14],composite z-score [15],z-score [16],composite z-score [17],composite z-score [18],composite z-score [19],composite z-score [20]
COc1ccc(O[C@H]2C=C[C@@H](c3ccccc3)O[C@@H]2COC(=O)CCC(C)=NOC[C@@H](C)[C@H](OCc2ccccc2)C(C)C)cc1,-0.404,-0.48,-0.171,-0.14,-1.1,-1.09,-1.02,0.696 (inactive),-0.504,-0.184,-0.548,0.122 (inactive),0.329 (inactive),-1.18 (inactive),-0.694,0.17 (inactive),-0.261,-0.37,-1.03,-0.219
C=COC[C@H]1CN2[C@@H](CC[C@@H](C)[C@@H]2c2ccc(Br)cc2)C(=O)O1,-0.6,0.268,-0.151,0.581,0.793,0.0578,1.12,-0.688 (inactive),0.355,0.0373,1.4,-2.69 (inactive),-4.68 (inactive),-1.52 (inactive),1.99,-0.0786 (inactive),-0.155,0.372,0.521,0.0402
COCCNC(=O)OCC1CCCC2(CC(OC(=O)NCCc3ccc(F)cc3)CC(CCC(=O)N[C@@H](C)C(=O)OC)O2)O1 (stereo not given in full),-0.576,0.37,-0.132,0.632,1.1,0.511,0.777,-0.0861 (inactive),0.347,-0.196,1.5,0.104 (inactive),-0.0142 (inactive),0.647 (inactive),0.876,0.0947 (inactive),-0.0845,0.403,1.08,0.433
CCOC(=O)C[C@H]1[C@H](OC(=O)c2cc3ccccc3oc2=O)[C@@H](NC(=O)c2ccc3ccccc3n2)c2cc(OCCCO)ccc2N1C(=O)c1ccccc1,-0.189,0.459,-0.0455,0.706,0.302,0.0269,0.736,0.331 (inactive),0.353,-0.383,0.5,0.282 (inactive),-0.738 (inactive),0.156 (inactive),0.413,0.471 (inactive),-0.0171,0.603,0.724,0.0745
C[C@@H](c1ccccc1)N1C(=O)[C@H]2[C@H]3[C@H](O)[C@H](O)CC(=NOC[C@@H](O)COCc4ccco4)[C@@H]3CC[C@H]2C1=O,0.193,0.068,-0.159,-0.141,-1.02,-0.717,-0.647,-0.0058 (inactive),0.0275,-0.137,-0.291,0.539 (inactive),0.37 (inactive),1.3 (inactive),0.304,0.181 (inactive),-0.217,-1.01,-1.1,-0.221
CCOC(=O)C1=CCC(c2cc3ccccc3[nH]2)NC1 (stereo not given),1.31,0.758,-0.0629,-0.355,0.476,0.963,1.13,4.17 (inactive),0.77,-0.156,0.37,-1.36 (inactive),-2.39 (inactive),1.42 (inactive),2.45,-0.0849 (inactive),0.389,-0.465,0.335,-0.0065
Cn1cccc1C(O)C1C=CC2C(=O)NC(=O)C2N1Nc1ccccn1 (stereo not given),-0.177,0.124,-0.179,-0.0312,0.359,0.782,0.371,1.63 (inactive),0.339,0.0053,0.408,0.0886 (inactive),1.23 (inactive),0.0533 (inactive),-0.503,-0.975 (inactive),-0.19,-0.0645,-0.929,0.0865
CC(=O)OC[C@H]1O[C@@H](ON=C[C@@H](C)[C@H](OCc2ccccc2)C(C)C)[C@H](OC(C)=O)[C@@H](OC(C)=O)[C@@H]1OC(C)=O,-0.624,1.69,-0.0959,0.372,0.55,-0.927,-1.19,-0.703 (inactive),0.304,-0.134,1.48,0.475 (inactive),0.0572 (inactive),-0.17 (inactive),-1.59,-0.057 (inactive),-0.114,0.605,0.751,0.0359
CN(C)c1ccc(C(O)C2C=CC3C(=O)N(c4ccccc4)C(=O)C3N2Nc2ccccc2F)cc1 (stereo not given),0.357,-0.159,-0.0422,0.208,1.46,0.86,1.25,3.64 (inactive),0.957,-0.212,1.09,0.0194 (inactive),-13.6 (active),1.7 (inactive),2.21,-0.457 (inactive),-0.166,-0.318,0.443,0.0904
